Experimental data: PubChem BioAssay (NCATS)
Results filed as inconclusive are left out. Active and inactive are the calls of the source. Calls follow the shape of the dose curve; as a rule, active = well fitted curve in the direction sought with a large enough effect; inconclusive = small, poorly fitted or top-dose-only effect, or another doubt; inactive = no such curve, though single readings can be large; an effect the other way counts as inactive or inconclusive.

How the values were obtained:
[1] = SDT Cancer Cell Toxicity qHTS against the NCATS CANVASS Library (AID 1347365); conditions: SDT dog glioma viability, ATP luminescence, 72 h; also: potency is read from the fitted curve at half-maximal effect; nearly all actives have a fitted effect of over 60% in size
Excerpt: (§1) Natural products and their derivatives continue to be wellsprings of nascent therapeutic potential. However, many laboratories have limited resources for biological evaluation, leaving their previously isolated or synthesized compounds largely or completely untested. To address this issue, the Canvass library of natural products was assembled (https://tripod.nih.gov/canvass), in collaboration with academic and industry researchers, for quantitative high-throughput screening (qHTS) across a diverse set of cell-based and biochemical assays. […] The library was formatted into 1536-well plates and evaluated in 50 qHTS (in an 11-pnt concentration series) bioassays with broad scope of disease-relevant mechanisms. The resulting data set from 50 different assays was then systematically analyzed to identify overall trends and specific natural products with interesting biological activities. […] This assay uses ATP (luminescence) content to measure the cytotoxiciy of compounds on SDT dog glioma cancer cell line. […]
Cancer Cell Toxicity qHTS protocol: for cell lines G06, J3T, and SDT. […] Luminescence signal was acquired via the ViewLux plate reader (PerkinElmer) using a clear emission filter, 2 sec exposure, and 1x binning settings.

[2] = qHTS for ATAD5 Agonist screened against the NCATS CANVASS Library (AID 1347367); conditions: HEK293T ATAD5-luciferase reporter, luminescence, 16 h; series mostly up to 46.1 µM;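 also: luciferase reporter driven by ATAD5 which rises upon DNA damage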
In short: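 HEK293T cells stably carrying an ATAD5-controlled luciferase reporter (2000 cells/well) attached for 5 hr, then received compounds in an 11-point series for 16hr at 37C. Luminescence was read after a 30 min room-temperature reagent step.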

[3] = G06 Cancer Cell Toxicity qHTS against the NCATS CANVASS Library (AID 1347368); conditions: G06 dog glioma cells, viability ATP luminescence, 72 h; also: potency is read from the fitted curve at half-maximal effect; nearly all actives have a fitted effect of over 60% in size
In short: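 Cells were plated at 500 per well, then compounds were added over an 11-point range. After 72 hr at 37C, CellTiterGlo was added and luminescence measured as ATP content.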

[4] = MCF7 Cancer Cell Toxicity qHTS against the NCATS CANVASS Library (AID 1347369); conditions: MCF7 viability, ATP luminescence (CellTiter-Glo), 72 h; also: potency is read from the fitted curve at half-maximal effect
Excerpt: as §1, with “assays. The pure (>85% purity by liquid chromatography/mass spectrometry [LC/MS]) Canvass library of 346 natural products were submitted by 45 academic laboratories and companies around the world.” for “assays.”, “MCF7 human breast” for “SDT dog glioma”
Cancer Cell Toxicity qHTS protocol: MCF7 cell line 1. […] Luminescence signal was acquired via the ViewLux plate reader (PerkinElmer) using a clear emission filter, 2 sec exposure, and 1x binning settings.

[5] = J3T Cancer Cell Toxicity qHTS against the NCATS CANVASS Library (AID 1347371); conditions: J3T dog glioma viability, ATP luminescence, 72 h; also: potency is read from the fitted curve at half-maximal effect
In short: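 Luminescence from CellTiterGlo, reporting cellular ATP, serves as the viability measure after 72 hr compound treatment of J3T canine glioma cells seeded at 500 cells/well.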

[6] = biological target: Nuclear receptor subfamily 1 group I member 3 (Homo sapiens) (UniProt Q14994); experiment: qHTS for Constitutive Androstane Receptor (CAR) Antagonist screened against the NCATS CANVASS Library (AID 1347372); conditions: HepG2-hCAR-CYP2B6 luciferase, CITCO-stimulated antagonist mode; series mostly up to 46.1 µM;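 also: cells stimulated with 50 nM CITCO agonist so inhibition reflects antagonism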
In short: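 Antagonist mode: compound added alongside 50 nM CITCO to HepG2-hCAR-CYP2B6 reporter cells, 24hr at 37C. Viability by CellTiter-Fluor fluorescence, then CAR-driven luciferase by ONE-Glo luminescence.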

[7] = biological target: Nuclear receptor subfamily 1 group I member 3 (Homo sapiens) (UniProt Q14994); experiment: qHTS for Constitutive Androstane Receptor (CAR) Agonist screened against the NCATS CANVASS Library (AID 1347373); conditions: HepG2-hCAR-CYP2B6 luciferase reporter, ONE-Glo luminescence; series mostly up to 46.1 µM;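 also: every well also contained 1.5 µM PK11195 alongside the test compound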
In short: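 Cells were plated and allowed to attach for 4hr, then dosed with compound in an 11-point series alongside 1.5uM PK11195. After 24hr at 37C, viability was measured fluorometrically and CAR-driven CYP2B6 reporter luminescence was recorded.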

[8] = 10-beta competent E. coli microbial cell viability qHTS against the NCATS CANVASS Library (AID 1347376); conditions: E. coli 10-beta viability, BacTiter-Glo ATP luminescence, overnight; series mostly up to 46.1 µM
Excerpt: as §1, with “The BacTiter-Glo microbial cell viability” for “This”, “is a homogeneous method for determining the number of viable bacterial cells in culture based on quantitation of the” for “uses”, “present. […] The homogeneous assay procedure involves adding a single reagent (BacTiter-GloTM Reagent) directly” for “(luminescence) content”, “bacterial cells in medium and measuring luminescence.” for “measure the cytotoxiciy of compounds on SDT dog glioma cancer cell line.”

[9] = DH5-alpha competent E. coli microbial cell viability qHTS against the NCATS CANVASS Library (AID 1347377); conditions: BacTiter-Glo ATP luminescence, overnight; series mostly up to 46.1 µM
In short: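 Bacteria were dispensed at 0.2 OD, then compounds were pin-transferred. Plates were incubated overnight at 37C, after which BacTiter-Glo was added and luminescence measured 20 min later.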

[10] = qHTS for H2AX Agonists against the NCATS CANVASS Library (AID 1347378); conditions: CHO-K1 H2AX phosphorylation, HTRF TR-FRET, 3 h; also: potency is read from the fitted curve at half-maximal effect
In short: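 CHO-K1 cells were plated overnight at 37C, then exposed to compounds (concentration series, 0.76% DMSO final) for 3 hr at 37C. Lysates received Eu-cryptate anti-pH2AX (S139) and d2 anti-H2AX antibodies; after 24 hr at room temperature, TR-FRET 665/620 nm ratio was read.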

Measured: Potency

Sequence of Nuclear receptor subfamily 1 group I member 3 (Homo sapiens) (Q14994 whole entry, looked up): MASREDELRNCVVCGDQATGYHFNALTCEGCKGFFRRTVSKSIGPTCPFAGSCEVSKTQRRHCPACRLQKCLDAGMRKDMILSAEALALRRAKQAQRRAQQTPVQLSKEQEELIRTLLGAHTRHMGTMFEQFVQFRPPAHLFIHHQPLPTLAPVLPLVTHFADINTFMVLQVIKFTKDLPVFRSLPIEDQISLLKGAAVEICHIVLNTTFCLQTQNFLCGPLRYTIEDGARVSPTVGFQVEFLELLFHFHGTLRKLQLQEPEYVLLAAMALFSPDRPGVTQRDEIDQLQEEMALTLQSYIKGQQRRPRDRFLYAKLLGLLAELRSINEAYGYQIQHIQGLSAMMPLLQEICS

C=C1C(=O)O[C@H]2[C@H]1CC/C(C)=C/CC[C@@]1(C)O[C@@H]21
active: [1] 8.33 µM | [3] 9.35 µM | [4] 7.39 µM | [5] 16.6 µM | [10] 4.86 µM
inactive: all other assays above
